Measured values taken from PubChem BioAssay (NCI).
“And” between values parts separate entries of the source, which are not always exact repeats. Equal values may be shown once. This is part of a sample that, as a whole, favours compounds with a hit. Of some 83,000 tested, about 20% had one in any assay.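 In brief: 96-well plates, 48 h treatment, single concentration, percent growth endpoint.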 The source made the active and inactive calls. The calls were made as follows: active = growth percent below 10; inactive = the rest.

The compounds below were run on ACHN renal (assay: NCI-60 one-dose screen, 48 h (100 = growth as untreated, 0 = no growth, -100 = all killed)). Settings: 10 µM unless noted.

Row | SMILES | growth
1 | COc1ccc(-c2nc3ccccc3n2CC(=O)N=Nc2c(O)[nH]c3ccc(OC)cc23)cc1 | 10.1% (inactive)
2 | COc1cc(NC(=O)C(C)C)ccc1C(=O)NC(=S)Nc1ccc(S(N)(=O)=O)cc1 | 103% (inactive)
3 | COc1cc(C2CC(c3cc(OC)c(OC)c(OC)c3)=Nc3c(N)nc(N)nc3N2)ccc1Oc1nc(Nc2ccc(F)cc2)nc(N(C)C)n1 (centres undefined) | 68.1% (inactive)
4 | COc1ccc(C2=NN(C(=O)[C@H]3[C@@H](c4ccco4)c4sc(=O)[nH]c4S[C@@H]3C)C(c3ccc4ccccc4c3)C2)cc1 (some centres undefined) | 16% (inactive)
5 | O=C(CSc1nc2c(c(=O)[nH]1)CCCC2)Nc1ccccc1C(=O)O | 106% (inactive)
6 | O=C1c2cccc3c(N4CCN(c5ccccc5)CC4)ccc(c23)C(=O)N1c1cccc(-c2nn(-c3ccccc3)cc2-c2nc3ccccc3s2)c1 | 94.9% (inactive)
7 | N#CCc1nnc(NC(=O)c2ccc(-n3c(=O)[nH]c4ccccc4c3=O)cc2)s1 | 92.1% (inactive)
8 | CCOC(=O)/C(F)=C/C1CC1C(c1ccccc1)c1ccccc1 (centres undefined) | 98.9% (inactive)
9 | Cc1ccc(S(=O)(=O)N(CCn2ccnc2[N+](=O)[O-])CCn2ccnc2[N+](=O)[O-])cc1 | 101% (inactive)
10 | CC(C)(C)C(=O)c1c2c(c3ccc4c5ccccc5ccc4n13)C(=O)c1ccccc1C2=O | 79.2% (inactive)
11 | O=C(N=Nc1c(O)[nH]c2ccc(Cl)cc12)c1ccc2nc(-c3ccc(Cl)cc3)[nH]c2c1 | 73.4% (inactive)
12 | COc1ccc(NC(=O)Cn2c(/C=C/c3cccc(OC)c3)nc3ccccc3c2=O)cc1 | -61.4% (active)
13 | Cc1cccc(/C=C/c2ccc(NC(=S)NCCCCN(C)C)cc2)c1 | -100% (active)
14 | Cc1ccc(C(=O)C[n+]2cccc3c4ccccc4ccc32)cc1 | 50.6% (inactive)
15 | c1ccc(CSc2nnc(-c3ccc4nc(-c5ccccc5)[nH]c4c3)o2)cc1 | 1.16% (active)
16 | O=C(Nc1ccc(-c2ccc3c(c2)NC(=O)/C3=C\c2ccc[nH]2)cc1)Nc1cccc(Cl)c1 | -19.6% (active)
17 | N#Cc1c(-c2ccc(F)cc2)nc(SCc2ccc(F)cc2)nc1N1CCNCC1 | -79% (active)

Row | SMILES | growth
18 | Cc1cc(C2(c3cc(C)c(OCC(O)CNc4c(C)n(C)n(-c5ccccc5)c4=O)cc3C(C)C)OC(=O)c3ccccc32)c(C(C)C)cc1OCC(O)CNc1c(C)n(C)n(-c2ccccc2)c1=O (centres undefined) | 17.1% (inactive)
19 | O=CNc1cccc(-n2cnc3cc(-c4ccc(O)cc4)ccc32)c1 | 16.9% (inactive)
20 | COc1ccc(S(=O)(=O)Nc2ccc(-c3ccc4c(c3)NC(=O)/C4=C\c3ccc[nH]3)cc2)cc1OC | -31.4% (active)
21 | CC(=O)Nc1cccc(-n2c(COc3ccc(Br)cc3)nc3ccccc32)c1 | 79.6% (inactive) and 107% (inactive)
22 | CCCCNC(=S)Nc1ccc(OCc2nc3ccc(Cl)cc3[nH]2)cc1 | 5.02% (active)
23 | COc1ccc(OC)c(Cn2cc(C#N)c(N)c2C(=O)c2ccc(Br)cc2)c1 | 84.9% (inactive)
24 | NCCCCn1c(SCCc2c[nH]c3ccccc23)nnc1-c1ccc2ccccc2n1 | -55.1% (active)
25 | COc1cc(CNC(=O)C[C@H](C)CCC=C(C)C)ccc1OCc1cn(-c2ccccc2Cl)nn1 | 67.6% (inactive)
26 | NS(=O)(=O)c1ccc(N2N=C(c3ccc(NC(=O)Nc4ccccc4)cc3)CC2c2ccc(Br)cc2)cc1 (centres undefined) | -100% (active)
27 | COc1ccc(NC(=O)CSc2nnc(-c3ccc(-c4nc5ccc(Cl)cc5[nH]4)cc3)o2)cc1 | 2.97% (active)
28 | CC1=C(C(=O)OCc2ccccc2)C(c2ccc(N(C)C)cc2)n2c(nc3ccccc32)N1 (centres undefined) | 88.5% (inactive)
29 | NS(=O)(=O)c1ccc(Nc2nc(N/N=C/c3cc(Br)c(O)c(Br)c3)nc(Nc3ccccc3)n2)cc1 | 92.3% (inactive)
30 | COc1cccc(NC(=O)c2ccc(NC(=O)CCl)s2)c1 | 66.4% (inactive)
31 | Cc1oc(-c2ccccc2)nc1CN[C@@H]1C[C@@H]2C[C@H]([C@H]1C)C2(C)C | 25.8% (inactive)
32 | C=CC(=O)Nc1ccc(C(=O)/C=C/c2ccc(N(C)C)cc2)c(O)c1 | -47.5% (active)
33 | COc1cc(/C=C/C(=O)c2cnn(-c3cc(=O)[nH]c4ccc(Cl)cc34)c2C)cc(OC)c1OC | -35.4% (active)
34 | COc1cc(C=O)ccc1Oc1nc(Nc2ccc(F)cc2)nc(N(C)C)n1 | 105% (inactive) and 63.3% (inactive)
